An excerpt weighted towards active compounds, which were near 4.1% of everything screened.
M18AAP inhibitor: PfM18AAP enzyme inhibition; recombinant PfM18AAP, H-Glu-NHMec fluorogenic cleavage; inhibition, % at 7.35 µM; 290,000 tested, 1.2% active;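 active = inhibition above the campaign mean inhibition over all tested compounds plus 3 SD, cut at about 28% in these data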;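 also: 0% = plate median of test compound wells and 100% = 2 mM ZnCl2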
IDE act: boosts human insulin-degrading enzyme activity in HEK cells; P14735; FAbeta-B cleavage, fluorescence polarization; 0% vehicle, 100% cell-free pure enzyme wells; activation, % at 5.96 µM; 340,000 tested, 0.073% active;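 active = activation above the mean of all tested compounds plus 3 SD, set per screening campaign, cut at about 17% in these data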
ALR inh: blocks human ALR sulfhydryl oxidase activity; P55789; purified ALR, DTT oxidation, H2O2 HRP-luminol luminescence; inhibition, % (test concentration not listed); AID 485317; 290,000 tested, 3.8% active;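 active = mean replicate inhibition above about 79%, with every replicate also reaching it, limit read from the data; inconclusive = only one of the two criteria met; inactive = mean below limit and not every replicate reaching it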
IDE cell inh: inhibitors of human insulin-degrading enzyme in cells; P14735; HEK cells, FAbetaB cleavage, fluorescence polarization; inhibition, % at 5.59 µM; 320,000 tested, 0.41% active; AID 434962;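 active = percent inhibition above the average of all tested compounds plus 3 SD, set per screening campaign, cut at about 16% in these data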;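 also: IDE supplied by intact live HEK cells; FP after avidin binding of uncleaved biotin substrate so inhibition keeps polarization high; 0% = DMSO wells and 100% = 60 µM reference IDE inhibitor Ii1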
CaV13 FRET inh: Primary screen for inhibitors of IQ motif and Ca2+-dependent inactivation inhibitor domain binding in CACNA1D, Förster resonance energy transfer in living cells, … | HEK cells, CFP/YFP FRET ICDI-IQ, plate reader, 10 min; percent FRET-ratio fall versus neutral wells | 340,000 tested, 0.098% active | inhibition, % at 12.3 µM;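 active = mean replicate inhibition of at least 30% and at least 1% of replicates passing that level; inconclusive = only one of the two criteria is met; inactive = neither criterion is met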;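 also: 0% = median of the neutral control wells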
PolyA inh: inhibitors of polyadenylation in S. cerevisiae | activity score, % at 12 µM | S. cerevisiae SKY197-pL101 polyadenylation reporter, beta-gal luminescence; efflux-impaired pdr1/pdr3 knockout yeast; score 100 = 6 SD above DMSO | 300,000 tested, 0.02% active;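 active = lowest replicate activity score at least 50, where 100 means six control SD above control mean; inconclusive = lowest score under 50 but half or more replicates reach 50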;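 also: yeast exposed to compound for 9 h at 30 °C; higher score means more reporter readthrough which indicates perturbed polyadenylation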
IDE inh confirm: cellular human IDE inhibition, confirmation | inhibition, % at 5.59 µM | AID 435028 | HEK cells, FAbetaB cleavage, fluorescence polarization | 1,200 tested, 51% active | shares compounds with IDE cell inh;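 active = mean inhibition across triplicate wells above the cutoff set by the earlier primary insulin-degrading enzyme screen, cut at about 16% in these data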;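 also: 0% = DMSO wells and 100% = 60 µM reference IDE inhibitor Ii1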
HEK cytotox: HEK cell cytotoxicity, counter-screen for IDE inhibitors | HEK293 cytotoxicity, ATP luminescence | shares compounds with IDE cell inh | 1,200 tested, 28% active | inhibition, % at 5.59 µM; in the data active = inhibition above about 22%;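 also: 0% = vehicle wells and 100% = reference cytotoxic drug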
Starred values were filed as active, the others as inactive; ? = inconclusive; · = no result given.

SMILES | M18AAP inhibitor | IDE act | ALR inh | IDE cell inh | CaV13 FRET inh | PolyA inh | IDE inh confirm | HEK cytotox
NC(=O)c1ccsc1NC(=O)COC(=O)COc1ccccc1[N+](=O)[O-] | · | 3 | -1 | 1 | -5 | · | · | ·
Cc1cccc(C)c1NC(=O)CCCSc1nnc(-c2ccc(Cl)cc2)n1-c1ccccc1 | 0 | -3 | · | 3 | -3 | -8 | · | ·
CC(C)CCNc1ncnc2c1cnn2Cc1ccccc1Cl | 3 | -14 | -4 | 21* | -4 | -4 | 9 | 19
Cc1ccccc1-n1c(O)c(/C=C/C=Nc2ccccc2)c(=O)[nH]c1=O | 3 | -71 | -9 | 66* | -5 | 9 | 85* | 7
COc1cccc(N2CCN(c3ccc4nnc(CCC(=O)Nc5cccc(C(C)=O)c5)n4n3)CC2)c1 | 8 | 4 | -1 | -1 | -5 | 11 | · | ·
COC(=O)C1=C(C)N=c2s/c(=C/c3ccoc3)c(=O)n2C1c1ccccc1 (stereo not drawn) | 6 | -10 | -10 | 28* | · | -16 | 29* | 14
O=C(CSc1nnc(-c2cccnc2)n1-c1ccccc1)N1CCN(c2ccc(F)cc2)CC1 | -2 | -34 | 39 | 21* | · | -6 | 10 | 21
COc1ccc(S(=O)(=O)N2CCN(c3ncccn3)CC2)cc1 | · | 2 | -12 | -4 | -4 | 1 | · | ·
CC(=O)Nc1ccc(C2=NNC(=Nc3ccc(S(=O)(=O)N4CCOCC4)cc3)SC2)cc1 | 27 | -29 | -6 | 22* | 4 | 7 | 9 | 15
C[n+]1cc(C(=O)N2CCCCC2)ccc1/C=C/c1c[nH]c2ccccc12 | 4 | -38 | 5 | 27* | -6 | 1 | 40* | 14
CCc1cccc2cc3c(N)c(C(=O)Nc4ccc(S(=O)(=O)N5CCCC5)cc4)sc3nc12 | -3 | -11 | -2 | 25* | -12 | -2 | 18* | 31*
COC(=O)c1cc2c(c3c4cc(OC)ccc4n(S(=O)(=O)c4ccc(OC)cc4)c13)C(=O)N(C)C2 | · | · | · | · | -4 | · | · | ·
CCn1c(=S)[nH]c2scc(-c3cccs3)c2c1=O | -2 | -1 | · | · | -4 | -32 | · | ·
Cc1ccc(NC(=O)CSc2nc3ccc(Nc4nc(N5CCOCC5)nc(N5CCOCC5)n4)cc3s2)cc1 | -6 | 2 | -5 | · | -6 | · | · | ·
O=C(Nc1ccc(Cl)cc1)N1CCN(c2ccc3nnc(-c4ccc(F)cc4)n3n2)CC1 | -15 | -29 | -5 | 22* | -3 | 8 | 13 | 11
O=C(O)c1ccc(N/N=C/c2ccc(-c3cccc(Cl)c3)o2)cc1 | 0 | 1 | · | 6 | -1 | -4 | · | ·
CC(=O)Oc1ccc(/C=C2/Oc3ccccc3C2=O)cc1 | -4 | -47 | -4 | 28* | -7 | -7 | 66* | 21
C=CCN(C(=O)COC(=O)c1cc[n+]([O-])cc1)c1nc(-c2ccccc2)cs1 | · | -26 | · | 35* | -3 | · | 34* | 3
COc1ccc(/C=N/NC(=O)c2cc3c(ccc4ccccc43)o2)cc1OC | 0 | 2 | -13 | · | · | · | · | ·
O=C(OCCN1C(=O)c2cccc3c(N4CCOCC4)ccc(c23)C1=O)c1cc(Cl)cc(Cl)c1 | 4 | · | · | · | · | · | · | ·
CCCN1C=CC(=CC=C(C#N)C#N)C=C1 | 3 | -32 | 99* | 39* | -4 | -16 | 47* | 6
COc1cccc(C(=O)Nc2nc(-c3ccc(S(=O)(=O)N4CCOCC4)cc3)cs2)c1 | -1 | -20 | 7 | 40* | -1 | -4 | 16 | 58*
O=C(CNc1cccc([N+](=O)[O-])c1)N1CCN(S(=O)(=O)c2ccc(Cl)cc2)CC1 | · | 2 | · | · | · | · | · | ·
COc1ccc(S(=O)(=O)c2c(N)n(Cc3ccco3)c3nc4ccccc4nc23)cc1 | 10 | -13 | 2 | 23* | · | 4 | 10 | 5
Cc1cc2nc(N3CCN(C(=O)c4ccco4)CC3)sc2cc1C | · | -12 | -6 | 22* | -6 | -9 | 5 | 26*
SMILES | M18AAP inhibitor | IDE act | ALR inh | IDE cell inh | CaV13 FRET inh | PolyA inh | IDE inh confirm | HEK cytotox
Cc1cc(C)c[n+](C(C)C(=O)c2ccc(-c3ccccc3)cc2)c1 (stereo not drawn) | 5 | -25 | -7 | 17* | -6 | -18 | 13 | 71*
O=C(CCN1CCc2ccccc21)c1ccc2c(c1)OCCO2 | 0 | 6 | -27 | -1 | · | -26 | · | ·
Cc1ccc2nc(SCC(=O)Nc3cccc(S(=O)(=O)N(C)C)c3)[nH]c2c1 | 6 | -6 | · | 5 | -4 | 24 | · | ·
CSc1nnc(N2C(=O)C(O)=C(C(=O)c3ccco3)C2c2cccc(Cl)c2)s1 (stereo not drawn) | 9 | -6 | 87* | 29* | -20 | -2 | 7 | 7
COc1ccc(NC(=O)C2C3C=CC4(O3)C2C(=O)N(CCCN2CCCC(C)C2)C4C(=O)NC2CCCCC2)cc1 (stereo not drawn) | 0 | 0 | -11 | 1 | -8 | -3 | · | ·
CC(=O)C1=C(O)CCCC1=NCc1nc2ccccc2[nH]1 | -7 | -6 | -13 | -1 | 1 | 13 | · | ·
O=C(O)CCCN1C(=O)/C(=C\c2ccco2)SC1=S | 18 | -1 | · | · | 6 | 4 | · | ·
COc1ccc(Cl)cc1NC(=O)CSc1nnc(CN2CCOCC2)n1-c1ccc(Cl)cc1 | 1 | -10 | -2 | 18* | -1 | -8 | 4 | 16
CC(C)(C)C(=O)/C=c1\s/c(=C\c2ccc(-c3ccc([N+](=O)[O-])cc3)o2)c(=O)n1CC(=O)NC(N)=O | 3 | -20 | ? | 22* | -12 | -2 | 78* | 26*
CCOc1ccccc1CNC(=O)CCNS(=O)(=O)c1ccc2[nH]c(=O)oc2c1 | -7 | 1 | -4 | -2 | -8 | 24 | · | ·
CC(=O)Nc1ccc(-c2csc(NC(=O)Cc3ccccc3F)n2)cc1 | 1 | 0 | 3 | 5 | -7 | 21 | · | ·
CCOC(=O)C1CCCN(C2=NC(=O)/C(=C/c3ccc(O)c(OCC)c3)S2)C1 (stereo not drawn) | 0 | -25 | 96* | 23* | -5 | -23 | 72* | 11
CC(=O)c1cc(CC=C(C)C)c(O)c(CC=C(C)C)c1O | 5 | 2 | · | -1 | -3 | -13 | · | ·
CC(=O)c1ccc(N2CCN(C(=O)/C=C/c3ccc(S(=O)(=O)NCc4ccco4)cc3)CC2)cc1 | -6 | -14 | -1 | 21* | -7 | 6 | 0 | 49*
CC(=Nc1cccc(C)c1)c1sc2ccccc2c1O | 1 | -26 | 3 | 16* | · | -17 | 29* | 8
COCC1CCCN(Cc2cn(-c3ccccc3F)nc2-c2cc(C)sc2C)C1 (stereo not drawn) | -13 | 0 | -5 | -2 | -4 | -7 | · | ·
Cc1ccc(S(=O)(=O)CC(=O)N2CCN(c3ccc([N+](=O)[O-])cc3)CC2)cc1 | · | -1 | -4 | 19* | -6 | · | 1 | 23*
Cc1ccc(SCC(=O)N2CCN(c3ccccn3)CC2)cc1 | -2 | 3 | 1 | -1 | -2 | -13 | · | ·
CCOC(=O)c1ccc(Nc2c(OCC)c(=O)c2=O)cc1 | 3 | 3 | -4 | -3 | -17 | 20 | · | ·
